{
  "source": "PubChem BioAssay AID1851",
  "about": "(National Center for Advancing Translational Sciences (NCATS), 2009)",
  "note": "In all, about 16,000 compounds went through this assay and about 5,700 (36%) were called active. Roughly 24% stayed inconclusive and do not appear here. The call rests on the fitted dose curve; in most records, active means well fitted curve in the direction sought with a large enough effect; inconclusive means small, poorly fitted or top-dose-only effect, or effect the other way; inactive means no such curve, though single readings can be large or run the other way. This is one part of the list. On the % scale 0 is the no-effect control and ±100 the full control effect.",
  "data": [
    {"target": "Cytochrome P450 1A2 (Homo sapiens) (UniProt P05177)", "sequence (P05177 whole entry, looked up)": "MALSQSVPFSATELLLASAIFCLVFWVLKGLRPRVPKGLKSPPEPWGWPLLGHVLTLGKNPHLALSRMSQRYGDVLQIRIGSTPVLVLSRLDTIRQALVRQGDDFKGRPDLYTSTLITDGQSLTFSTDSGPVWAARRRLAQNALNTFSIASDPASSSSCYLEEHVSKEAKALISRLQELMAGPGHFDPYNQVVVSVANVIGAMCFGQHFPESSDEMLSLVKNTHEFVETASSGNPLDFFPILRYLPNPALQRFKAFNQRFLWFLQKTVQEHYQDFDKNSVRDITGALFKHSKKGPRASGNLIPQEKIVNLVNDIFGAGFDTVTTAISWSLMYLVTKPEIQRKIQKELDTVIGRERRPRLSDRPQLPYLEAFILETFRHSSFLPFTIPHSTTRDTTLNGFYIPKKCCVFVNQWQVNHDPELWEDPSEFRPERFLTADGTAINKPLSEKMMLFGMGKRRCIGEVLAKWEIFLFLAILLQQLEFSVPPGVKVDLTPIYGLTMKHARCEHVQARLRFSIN", "test": "Cytochrome panel assay with activity outcomes", "conditions": "recombinant CYP, pro-luciferin dealkylation, luminescence, p450-cyp1a2; series mostly up to 57.1 µM; activity, negative = inhibition: at the top concentration", "values": [
      {"smiles": "Cc1nnc(N(C)C(=O)c2ccccn2)s1", "activity, negative = inhibition": "-21.3% (inactive)"},
      {"smiles": "Cc1ccc(-c2csc(C(C#N)=C3CCCC3)n2)cc1", "AC50": "3.55 µM (active)"},
      {"smiles": "C/C(CCc1ccc2c(c1)OCO2)=N\\N=C1\\NC(=O)CC(C(=O)Nc2ccccc2)S1", "note": "(stereo unspecified)", "AC50": "15.8 µM (active)"},
      {"smiles": "CO[C@H]1COC(=O)CCC[C@@H](C)[C@H](OC)COC(=O)[C@@H](C)NC(=O)C/C=C\\[C@@H]1C", "activity, negative = inhibition": "3.63% [at 11.4 µM] (inactive)"},
      {"smiles": "Cn1cccc1C(=O)N1CCC2(CC1)CN(C(=O)Nc1ccccc1)C2", "activity, negative = inhibition": "-10.3% (inactive)"},
      {"smiles": "O=C(Cn1c(=O)n(Cc2ccco2)c(=O)c2c3c(sc21)CCCCC3)c1ccccc1", "AC50": "12.6 µM (active)"},
      {"smiles": "CCc1cc2c(nc1CC)CCN(CC/C(C)=N/OC[C@@H](C)[C@H](OCc1ccccc1)C(C)C)C2", "activity, negative = inhibition": "-7.21% [at 11.4 µM] (inactive)"},
      {"smiles": "O=C(N/N=C/C=C/c1ccc([N+](=O)[O-])cc1)c1cccs1", "activity, negative = inhibition": "-16.7% (inactive)"},
      {"smiles": "COc1ccc(NC(=O)CCOc2ccccc2)cc1", "AC50": "3.55 µM (active)"},
      {"smiles": "COc1ccc(NC(=O)C(F)(F)F)cc1OC", "AC50": "12.6 µM (active)"},
      {"smiles": "Cc1cccc(CNc2ncnc3ccc(-c4ccc5c(c4)OCO5)cc23)c1", "AC50": "0.501 µM (active)"},
      {"smiles": "CC(=O)c1cc(NC(=O)c2ccccc2)c(=O)oc1/C=C/N(C)C", "AC50": "12.6 µM (active)"},
      {"smiles": "Cc1ccc(C(=O)N/N=C/c2cc(C)n(-c3ccc(Br)cc3)c2C)cc1[N+](=O)[O-]", "activity, negative = inhibition": "-30% (inactive)"},
      {"smiles": "CCOc1ccc2nc(C)cc(Nc3ccc4c(c3)OCCO4)c2c1", "AC50": "4.47 µM (active)"},
      {"smiles": "CCCNC(=O)Cn1cnc2sc(C(=O)Nc3ccc4c(c3)OCO4)c(C)c2c1=O", "activity, negative = inhibition": "3.48% (inactive)"},
      {"smiles": "CC(C)CN1CC[C@@]2(CCCN(C(=O)c3csnn3)C2)C1", "activity, negative = inhibition": "-16.6% (inactive)"},
      {"smiles": "COc1ncc2ncc(=O)n(C3CC3)c2n1", "AC50": "10 µM (active)"},
      {"smiles": "CC(C)N(CCNC(=O)C1CCN(S(=O)(=O)N2CCOCC2)CC1)Cc1ccccc1", "activity, negative = inhibition": "-8.41% (inactive)"},
      {"smiles": "CCn1c(SCc2ccc(Cl)cc2Cl)nc2nc3c(cc2c1=O)CCCC3", "AC50": "3.55 µM (active)"},
      {"smiles": "O=C1C[C@@H](O)[C@@H](O)[C@@H]2[C@H]3C(=O)N(c4ccc(F)cc4F)C(=O)[C@@H]3CC[C@@H]12", "activity, negative = inhibition": "-7.03% [at 11.4 µM] (inactive)"},
      {"smiles": "COCCCNC(=O)C1C2C=CC3(CN(Cc4ccc(C)cc4)C(=O)C13)O2", "note": "(stereo unspecified)", "activity, negative = inhibition": "-1.32% (inactive)"},
      {"smiles": "N=c1nc(N2CCCCC2)cc(N)n1O", "activity, negative = inhibition": "-2.65% [at 25.6 µM] (inactive)"},
      {"smiles": "Cc1nc(NS(=O)(=O)c2ccccc2C)c2c3c(sc2n1)CCC3", "AC50": "3.16 µM (active)"},
      {"smiles": "COC(=O)CN(c1ccc(OC)cc1)S(=O)(=O)c1c(C)noc1C", "activity, negative = inhibition": "-12.5% (inactive)"},
      {"smiles": "Cc1ccccc1C(=O)NNC(=O)c1ccoc1C", "activity, negative = inhibition": "-5.51% (inactive)"},
      {"smiles": "CCSc1nc2ccccc2n1C(=O)/C=C\\c1ccc(OC)c(OC)c1", "AC50": "6.31 µM (active)"},
      {"smiles": "Cc1cc([N+](=O)[O-])nn1CC(=O)NNC(=S)Nc1ccc(F)cc1", "activity, negative = inhibition": "-10.3% (inactive)"},
      {"smiles": "O=S(=O)(Nc1ccc(Cc2ccncc2)cc1)c1cccs1", "AC50": "0.126 µM (active)"},
      {"smiles": "CC(C)(C)NS(=O)(=O)c1ccc(NC(=O)C(Sc2ccccc2)c2ccccc2)cc1", "note": "(stereo unspecified)", "activity, negative = inhibition": "19.8% (inactive)"},
      {"smiles": "COc1ccc(C2c3c(ncn(CCN4CCOCC4)c3=N)Oc3ccc4ccccc4c32)cc1OC", "note": "(stereo unspecified)", "activity, negative = inhibition": "-21.2% (inactive)"},
      {"smiles": "COc1cc(C(=O)Nc2ccc(-c3nnc(-c4ccco4)o3)cc2)cc(OC)c1OC", "activity, negative = inhibition": "14.3% (inactive)"},
      {"smiles": "CN(C)c1ccc(-c2ccc3ncnc(NC4CC4)c3c2)cc1", "AC50": "0.2 µM (active)"},
      {"smiles": "NNc1nncc2ccccc12", "AC50": "1 µM (active)"},
      {"smiles": "CN(C)C(=O)c1ccc(-c2ccc3ncnc(N4CCOCC4)c3c2)cc1", "activity, negative = inhibition": "-16.8% (inactive)"},
      {"smiles": "Cc1cc(C)nc(Nc2n[nH]c(COc3cccc4ccccc34)n2)n1", "AC50": "15.8 µM (active)"},
      {"smiles": "O=c1[nH]ncc2c3ccccc3n(Cc3ccccc3)c12", "AC50": "1 µM (active)"},
      {"smiles": "COc1cc(OC)c(C(=O)CCCCN2CCC3(CC2)NC(=O)NC3=O)cc1NS(=O)(=O)c1ccc(C(F)(F)F)cc1", "activity, negative = inhibition": "-5.7% (inactive)"},
      {"smiles": "CS(=O)(=O)N1CCC2(CCCN(C(=O)Nc3cccc(F)c3)C2)CC1", "activity, negative = inhibition": "-19.7% (inactive)"},
      {"smiles": "COCC(=O)N1CCC2(CC1)CCN(C(=O)Nc1cccc(C#N)c1)CC2", "activity, negative = inhibition": "-10.7% (inactive)"},
      {"smiles": "COC(=O)CNC(=O)CCCCC(=O)NCC(=O)OC", "AC50": "inactive"},
      {"smiles": "CN(C)c1ncc2ncc(=O)n(CCc3ccccc3)c2n1", "AC50": "0.794 µM (active)"},
      {"smiles": "Cc1ccc(NC(=O)/C(=C\\c2cccnc2)NC(=O)c2ccco2)cc1", "activity, negative = inhibition": "-29.4% (inactive)"},
      {"smiles": "CCCCCOc1ccc(OC(=O)c2ccncc2)cc1", "AC50": "12.6 µM (active)"},
      {"smiles": "C/C(CCN1CCCc2nc(C)c(C)cc21)=N\\O[C@@H](C)CN1CCCCc2nc(C)c(C)cc21", "activity, negative = inhibition": "2.64% [at 11.4 µM] (inactive)"},
      {"smiles": "CS(=O)(=O)N1CCC2(CCCN(C(c3ccccc3)c3ccccc3)C2)CC1", "activity, negative = inhibition": "-13.9% (inactive)"},
      {"smiles": "CC1=CC(=C2C(=O)c3ccccc3C2=O)C=C(C)N1Cc1ccco1", "AC50": "1.58 µM (active)"},
      {"smiles": "Cc1noc(C)c1-c1ccc2ncnc(NCc3ccccc3)c2c1", "AC50": "3.16 µM (active)"},
      {"smiles": "COc1ccc(/C=N/NC(=O)c2ccn[nH]2)cc1COc1ccc(F)cc1", "AC50": "8.91 µM (active)"},
      {"smiles": "O=c1cnc2cnc(Oc3cccc(Cl)c3)nc2n1C[C@H]1CCCO1", "AC50": "5.01 µM (active)"},
      {"smiles": "Cc1ccc(NC(=O)C(=O)NCc2ccc(/C=C(/C#N)C(=O)NCc3cccnc3)o2)cc1", "activity, negative = inhibition": "-13.3% (inactive)"},
      {"smiles": "COc1ccc2[nH]cc(CCNc3ncnc4ccc(-c5cccnc5)cc34)c2c1", "AC50": "0.0794 µM (active)"}
    ]}
  ]
}
